The campaign covered roughly 310,000 compounds. About 14,000 (4.5%) showed an effect of 50% or more. Effects have a minus sign here. The full list was thinned out, with strong results kept by preference.
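Note: peak tail current of the secondary pulse compared with the same well before compound.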

The target of this test is human ether-à-go-go-related gene (hERG) potassium channel (human, UniProt Q12809). The test is described as follows: primary screen, population patch clamp on CHO cells stably expressing hERG; higher = less effect of the substance.
Sequence of human ether-à-go-go-related gene (hERG) potassium channel (Q12809 whole entry, looked up): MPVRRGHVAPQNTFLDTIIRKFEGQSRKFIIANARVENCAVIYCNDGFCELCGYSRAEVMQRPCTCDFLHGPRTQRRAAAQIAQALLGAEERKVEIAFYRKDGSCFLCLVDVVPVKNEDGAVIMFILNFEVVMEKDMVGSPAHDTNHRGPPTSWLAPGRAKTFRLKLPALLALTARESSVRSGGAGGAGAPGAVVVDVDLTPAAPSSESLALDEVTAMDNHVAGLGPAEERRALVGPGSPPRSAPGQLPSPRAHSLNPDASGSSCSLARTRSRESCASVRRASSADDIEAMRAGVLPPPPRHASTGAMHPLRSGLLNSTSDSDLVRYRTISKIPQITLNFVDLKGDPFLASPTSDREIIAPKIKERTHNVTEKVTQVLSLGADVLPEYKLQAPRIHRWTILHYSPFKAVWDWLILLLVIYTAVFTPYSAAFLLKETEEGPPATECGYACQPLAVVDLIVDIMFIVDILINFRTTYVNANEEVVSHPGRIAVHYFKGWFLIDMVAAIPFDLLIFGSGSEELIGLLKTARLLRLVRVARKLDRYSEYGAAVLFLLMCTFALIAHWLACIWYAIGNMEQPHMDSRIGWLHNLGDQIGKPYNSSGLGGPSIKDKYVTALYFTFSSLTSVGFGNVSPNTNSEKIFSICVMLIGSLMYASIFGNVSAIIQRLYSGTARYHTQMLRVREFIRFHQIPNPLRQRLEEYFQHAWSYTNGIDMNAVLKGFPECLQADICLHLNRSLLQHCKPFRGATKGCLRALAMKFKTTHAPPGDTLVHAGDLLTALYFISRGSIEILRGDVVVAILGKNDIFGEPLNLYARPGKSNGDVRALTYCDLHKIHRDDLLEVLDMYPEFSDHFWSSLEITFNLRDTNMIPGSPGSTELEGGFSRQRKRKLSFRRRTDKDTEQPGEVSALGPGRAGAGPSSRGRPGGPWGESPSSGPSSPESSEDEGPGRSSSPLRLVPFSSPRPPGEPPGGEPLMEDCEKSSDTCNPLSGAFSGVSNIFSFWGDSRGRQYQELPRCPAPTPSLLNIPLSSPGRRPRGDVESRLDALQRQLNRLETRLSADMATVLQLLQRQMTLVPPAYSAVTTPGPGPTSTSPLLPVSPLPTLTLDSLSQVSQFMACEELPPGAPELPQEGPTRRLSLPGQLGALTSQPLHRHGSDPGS
On to `Cc1ccc(C(=O)OCc2nnc(-c3ccccc3)o2)s1`, for which the “hERG current change (%, negative = inhibition) at 10uM” value was -7.37%. For the molecule `COc1ccc(CCC(N)=O)cc1OC`, the “hERG current change (%, negative = inhibition) at 10uM” value is given as 11.1%.

For `O=c1cc(CN2CCN(Cc3ccccc3)CC2)c2ccc(O)c(O)c2o1`, the “hERG current change (%, negative = inhibition) at 10uM” value is on record as -65.8%. As for `CCN(CC)CCCNC(=O)c1cc2c(-c3ccc(Cl)cc3)nn(C)c2s1`, the figure is -59.9%; as for `CCN(CC1CCCN(CCc2cccc(OC)c2)C1)C(=O)c1ccoc1` (stereo not drawn), -70.7%. The figure for `O=C(NC(=S)NNC(=O)[C@H]1C[C@@H]1c1ccccc1)c1ccc(F)cc1` is 3.86%; for `COC(=O)c1ccc(NC(=O)CCS(=O)(=O)c2ccc(Br)cc2)cc1` it is 28.8%; for `CC(=O)c1sc2nc(-c3ccco3)ccc2c1N` it is 0.505%. Take `O=C(CSc1nnc(Cc2ccsc2)o1)c1ccccc1`: the “hERG current change (%, negative = inhibition) at 10uM” value was found to be -16.7%. The figure for `COC(=O)CN(c1cccc(C)c1)S(=O)(=O)c1ccccc1` is -14%; for `Cc1ccc(-c2csc(NC(CO)c3nc4ccccc4n3CCOCCO)n2)cc1` (stereo not drawn) it is -47.3%. As for `COc1ccccc1CNS(=O)(=O)c1cc(C)ccc1OC`, the figure is 9.32%; as for `c1ccc(COc2ccccc2CNC2CCCC2)cc1`, -39.7%; as for `O=C(NCCCn1ccnc1)c1cccc(Cl)c1`, 0.459%. As for `COc1ccc(NC(=O)c2cn(CCC#N)nc2-c2ccccc2)cc1`, the “hERG current change (%, negative = inhibition) at 10uM” value is -7.59%. Regarding `Nc1nnc(SCC(=O)Nc2ccc(F)c(Cl)c2)n1-c1ccccc1`, the “hERG current change (%, negative = inhibition) at 10uM” value is recorded as -70.7%.

Regarding `CC(=O)OCCN(Cc1ccccc1)Cc1ccc2c(c1)OCO2`, the “hERG current change (%, negative = inhibition) at 10uM” value is listed as -10.8%. The figure for `CC(=O)Nc1ccc(S(=O)(=O)NCCc2c[nH]c3ccc(C)cc23)cc1` is 26.2%; for `CCCCCCCNC(=O)CN1N=C(c2ccc(C)cc2)CCC1=O` it is -67.8%. As for `COc1ccc(C(=O)N2CCC(n3c(C)nc4cc(F)ccc43)CC2)cc1OC`, the “hERG current change (%, negative = inhibition) at 10uM” value was -69%. As for `CC1(c2ccccc2)NC(=O)N(CC(=O)Nc2ccc(N3CCOCC3)cc2N2CCOCC2)C1=O` (stereo not drawn), the figure is 6.74%; as for `C=CCc1cc(Cl)ccc1OCCN(C)C.O=C(O)C(=O)O`, -42%; as for `COc1ccc(OC)c(CN2CCN(Cc3cc(=O)oc4cc(O)ccc34)CC2)c1`, -74.8%. The figure for `O=C1CCC(C(=O)NCCN2C(=O)S/C(=C\c3cccnc3)C2=O)=NN1` is 2.26%. For `COc1ccc(CNCCc2c[nH]c3ccccc23)c(OC)c1OC.O=C(O)C(=O)O`, the “hERG current change (%, negative = inhibition) at 10uM” value is -7.44%. The figure for `O=C(NCCc1ccccc1)c1ccc(CS(=O)(=O)c2ccc(Cl)cc2)o1` is -2.15%; for `O=C(CCc1ccccc1)N1CCCC1` it is 8.96%; for `N#Cc1ccc(CSc2nnc(NC(=O)c3ccc(=O)[nH]c3)s2)cc1` it is 3.51%. As for `Cc1ccc(Cl)cc1N1CCN(S(=O)(=O)c2cccc(S(=O)(=O)N3CCCC3)c2)CC1`, the figure is 2.64%; as for `COc1ccc(CN2CCC(n3nccc3NC(=O)C3CC3)CC2)cc1O`, -58.8%. As for `CCOC(=O)C1(Cc2cccc(OC)c2)CCN(Cc2cnc(SC)nc2)CC1`, the figure is -27%; as for `CC1(C)CC(=O)CC2(C1)NCC(c1ccccc1Cl)c1c2[nH]c2ccccc12.Cl` (stereo not drawn), -51.4%. With `O=S(=O)(c1ccc(NC2CCCCC2)cc1)N1CCOCC1`, the “hERG current change (%, negative = inhibition) at 10uM” value is given as -23.7%. For `Cc1c(C(=O)N2CCN(c3cccc(Cl)c3)CC2)cccc1[N+](=O)[O-]`, the “hERG current change (%, negative = inhibition) at 10uM” value is reported as -42.5%. For `O=C1C=C(Nc2ccc(Cl)cc2)CC(c2ccc(Cl)cc2)C1` (stereo not drawn), the “hERG current change (%, negative = inhibition) at 10uM” value is listed as -2.27%. The figure for `O=C(c1ccco1)N1CCN(Cc2cc(=O)oc3cc(O)ccc23)CC1` is -69.3%; for `Cl.O=C(c1ccco1)N(CCCN1CCOCC1)c1nc(-c2ccc(Cl)cc2)cs1` it is -13.4%. As for `CCC(c1nnc(SCC(=O)NCCc2ccc(Cl)cc2Cl)o1)N(C)C` (stereo not drawn), the figure is -19.9%; as for `O=c1[nH]c2ccc(Cl)cc2c(-c2ccccc2)c1CN1CCOCC1`, -14.7%.

As for `Cn1c(SCC(=O)Nc2ccc(Br)cc2F)nnc1-c1ccco1`, the “hERG current change (%, negative = inhibition) at 10uM” value was -26.7%.

With `CC1=C(C(=O)OC(C)C)C(c2cccs2)N2C(=O)CCSC2=N1` (stereo not drawn), the “hERG current change (%, negative = inhibition) at 10uM” value was -11.5%. As for `COc1ccc(N2CCN(C(CNS(=O)(=O)c3cc(F)ccc3F)c3cccnc3)CC2)cc1` (stereo not drawn), the figure is -69%. As for `CNC(=O)c1c(N)sc2c1CCCCC2`, the “hERG current change (%, negative = inhibition) at 10uM” value is recorded as -3.16%.

`Cc1cccc(CN2CCCC(C(=O)Nc3ccccc3Oc3cccnc3)C2)c1` (stereo not drawn): the “hERG current change (%, negative = inhibition) at 10uM” value is given as -43.9%. Regarding `COc1ccc(N(C)S(=O)(=O)c2cccc(C(=O)NCC(c3cccs3)N(C)C)c2)cc1` (stereo not drawn), the “hERG current change (%, negative = inhibition) at 10uM” value is given as -52.3%.

Turning to `CCOCc1nnc(NC(=O)CSc2ccc(C)cc2)s1`, the “hERG current change (%, negative = inhibition) at 10uM” value is recorded as 6.61%.

Take `CC(C)(C)NC(=O)COc1coc(CN2CCN(Cc3ccccc3)CC2)cc1=O`: the “hERG current change (%, negative = inhibition) at 10uM” value is -1.29%. For `CCOC(=O)N1CCN(C(=O)CSCC(=O)Nc2nc(-c3ccc(C)cc3)cs2)CC1`, the “hERG current change (%, negative = inhibition) at 10uM” value is -14.1%. As for `Clc1ccc2c(c1)C(c1ccccc1Cl)=NCc1nncn1-2`, the figure is -4.37%; as for `O=C(CN1CCN(Cc2ccccc2Cl)C1=O)NCc1cccnc1`, -1.97%; as for `Cn1c(SCCOc2ccc(Cl)cc2)nnc1-c1ccncc1`, -56.3%. With `COc1ccc(NC(=O)Nc2ccccc2SC)cc1OC`, the “hERG current change (%, negative = inhibition) at 10uM” value worked out at 6.08%. On to `O=C(c1cccc([N+](=O)[O-])c1)N1CCN(C(=O)c2ccco2)CC1`, for which the “hERG current change (%, negative = inhibition) at 10uM” value is on record as -10.8%. On to `CC(C)CCN1CCN(Cc2ccc(Oc3ncccn3)cc2)CC1CCO` (stereo not drawn), for which the “hERG current change (%, negative = inhibition) at 10uM” value is on record as -9.21%.

Take `CC1C(=O)CCN(C(C)C)C1C.Cl` (stereo not drawn): the “hERG current change (%, negative = inhibition) at 10uM” value was 8.54%. As to `c1ccc(C2CCC(N3CCC(N4CCCCC4)CC3)CC2)cc1` (stereo not drawn), the “hERG current change (%, negative = inhibition) at 10uM” value is given as 10.8%. The figure for `Cc1ccc(S(=O)(=O)NCc2ccc(C(=O)NCCCN3CCN(C)CC3)cc2)cc1` is 19.3%. Turning to `Cc1cnc(C(=O)N2CCCC(C(=O)c3ccc(C(C)(C)C)cc3)C2)cn1` (stereo not drawn), the “hERG current change (%, negative = inhibition) at 10uM” value is -20.7%. In the case of `COC(=O)c1ccccc1C(=O)N1CCCC(C(=O)c2ccc(OC)c(OC)c2)C1` (stereo not drawn), the “hERG current change (%, negative = inhibition) at 10uM” value is listed as 4.47%. As for `CN(C)C(CNC(=O)c1cccc(C(F)(F)F)c1)c1ccco1` (stereo not drawn), the figure is -11.8%; as for `CCOC(=O)c1sc(N(Cc2ccccc2)C(=O)COC(=O)c2cnccn2)nc1C`, 0.26%; as for `CCOC(=O)c1ccccc1NC(=O)CN(c1ccccc1)S(=O)(=O)N(C)C`, -19.9%.

In the case of `O=C(O)CC(CC(=O)Nc1ccc2ccccc2n1)c1ccccc1` (stereo not drawn), the “hERG current change (%, negative = inhibition) at 10uM” value was 9.58%.

Source of the values: publication PMC4336329 (PLoS ONE, 2015).
